Assay outcomes: PubChem, several laboratories
NR1D1 modulator = modulators of human Rev-erb alpha DNA binding; P20393; Rev-erbα–FITC-DNA binding, fluorescence polarization, 90 min; activity, % at 10 µM; actives 0.79% (n = 370,000); AID 1259318;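 active = activity above about 14%, limit read from the data; passing the limit was not always enough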;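 note: 0% = DMSO wells with 35 nM protein and 100% = DMSO wells with 750 nM protein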
PG9 binder = small molecules binding HIV-1 gp120 antibody PG9. TR-FRET gp120-PG9 antibody binding. inhibition, % at 6.7 µM. actives 0.43% (n = 360,000); in the data active = inhibition above about 8.5%
KLK7 zymogen act = activates the human kallikrein-7 zymogen; P49862; purified proKLK7, EDANS-DABCYL substrate fluorescence; 100% is mature enzyme control, 0% vehicle; activation, % at 7 µM; actives 0.9% (n = 370,000);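 active = activation above the mean of all tested compounds plus 3 SD, computed per campaign excluding outliers beyond control limits, cut at about 13% in these data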
JMJD2C inh = human JMJD2C demethylase inhibition; Q9H3R0; GST-JMJD2C(1-420) H3K9me3 demethylation, DELFIA europium; inhibition, % at 2.35 µM; actives 0.069% (n = 330,000); AID 2099;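 active = more than half of a compound's replicate wells show inhibition beyond 50%, single wells judged on their own value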;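 note: signal counts dimethyl H3K9 product captured on neutravidin plate; 0% = median of DMSO wells and 100% = 0.3 times that DMSO median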
PP1 counter = blocks human PP1-alpha phosphatase, a PP5 counter-screen; purified PP1alpha, OMFP fluorescence; actives 0.9% (n = 320,000); inhibition, % at 6.7 µM; P62136;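 active = inhibition above the mean inhibition of all tested compounds plus 3 SD, computed separately for each screening campaign, cut at about 15% in these data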
Target sequence (P62136 whole entry, looked up): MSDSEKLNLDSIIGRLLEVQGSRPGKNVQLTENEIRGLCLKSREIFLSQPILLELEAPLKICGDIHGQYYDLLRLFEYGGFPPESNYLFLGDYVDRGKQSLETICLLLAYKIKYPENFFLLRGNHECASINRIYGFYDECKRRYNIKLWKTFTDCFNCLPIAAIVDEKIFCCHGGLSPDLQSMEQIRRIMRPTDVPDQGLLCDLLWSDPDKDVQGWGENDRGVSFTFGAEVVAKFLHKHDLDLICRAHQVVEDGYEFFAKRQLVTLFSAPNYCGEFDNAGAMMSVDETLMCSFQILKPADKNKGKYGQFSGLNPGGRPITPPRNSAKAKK
PP5 inh = inhibitors of human protein phosphatase 5 (PP5) | inhibition, % at 6.7 µM | AID 1987 | actives 0.18% (n = 320,000) | purified PP5c, OMFP substrate fluorescence | P53041;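 active = inhibition above the campaign's mean inhibition across all tested compounds plus 3 SD, cut at about 9.5% in these data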;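 note: 0% = DMSO only and 100% = 100 µM cantharidin control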
Numbers without * were called inactive; . = not tested or not shown. A selection: hits, their analogues and other compounds. The true share with any hit is near 2.8%.

SMILES | NR1D1 modulator | PG9 binder | KLK7 zymogen act | JMJD2C inh | PP1 counter | PP5 inh
Cc1ccccc1C1C(C#N)=C2N=C(N)c3c(sc4c3CCCCC4)N2C2=C1C(=O)CC(C)(C)C2 (stereo not drawn) | 3 | -1 | 0 | -11 | 15* | 3
Cc1ccc(CNC(=O)c2ccc(N3CCC4(CC3)CC(c3ccccc3)=NO4)c(NC(=O)c3ccc(Cl)c([N+](=O)[O-])c3)c2)cc1 | -2 | 1 | 0 | -6 | 15* | 0
O=C1CC(c2ccco2)Cc2nc(Nc3nc(-c4ccccc4)c4ccccc4n3)ncc21 (stereo not drawn) | -6 | -3 | 0 | 16 | 26* | 0
O=C(Nc1c(C(=O)N2CCCC2)cnn1-c1ccccc1)c1cccc(F)c1 | -3 | -2 | 0 | -7 | -1 | -3
O=C(NC1CCCc2ccccc21)c1ccc(Br)cc1 (stereo not drawn) | -4 | -1 | -1 | 58* | -2 | 1
Cc1ccc(S(=O)(=O)N2[C@@H](c3ccccc3)C(C(=O)O)=CC[C@H]2c2ccc(C(C)C)cc2)cc1 | -3 | 0 | 1 | 11 | 15* | 4
CC(/C=C1\SC(=S)N(CCCC(=O)Nc2ccc(C(=O)O)c(O)c2)C1=O)=C\c1ccccc1 | . | . | . | -1 | 17* | 1
CCCCNC(=O)C[C@H]1C[C@@]2(C(=O)OC)C(=C[C@H](C(C)(C)C)O[C@@H]2C)N(Cc2ccccc2)C1=O | -2 | 0 | 0 | . | . | .
O=c1cc(O)c2sc3nc(-c4cccnc4)cc(C(F)(F)F)c3c2[nH]1 | 2 | -4 | 4 | -1 | 18* | 3
CC(=O)c1ccc(NC(=O)CSc2nc3[nH]ncc3c(=O)[nH]2)cc1 | 6 | 41* | 0 | -6 | -2 | -2
Cc1sc2nc(CN3CCOCC3)nc(NS(=O)(=O)c3cc(Cl)ccc3Cl)c2c1C | 3 | -1 | -1 | 56* | -4 | 1
O=c1[nH]c(C2CCN(S(=O)(=O)c3ccc(C(F)(F)F)cc3)CC2)nc2c1nnn2Cc1cccc(F)c1 | -3 | 1 | 0 | 7 | -1 | 6
COc1cccc(C2=Nc3cccc4cccc(c34)N2)c1 | -5 | -5 | -2 | 1 | 17* | 4
CN1CCN(c2nc3ccccn3c(=O)c2/C=C(\C#N)S(=O)(=O)c2ccc(Cl)cc2)CC1 | 1 | 1 | 0 | 90* | -6 | 2
CC(C)C1=CC2C3C(=O)N(c4ccccc4)C(=O)C3C1C(=O)C2(C)O (stereo not drawn) | 12 | -1 | 0 | . | . | .
COC(=O)c1ccc(C2Nc3ccc(/C(C)=N/NC(=O)C(OC)c4ccccc4)cc3C3C=CCC32)cc1 (stereo not drawn) | 5 | -3 | 0 | -10 | 21* | 3
C=CCn1c2ccccc2c(=O)c2cc(C#Cc3ccsc3)ccc21 | . | . | . | -2 | 17* | 2
CN(C)c1ccc(-c2nn3c(-c4ccccc4Cl)nnc3s2)cc1 | 4 | 2 | -2 | -5 | 16* | 2
O=C(NCCCc1ccccc1)[C@H](Cc1ccccc1)NC1(C(=O)NCCc2c[nH]c3ccccc23)CCOCC1 | 4 | . | . | . | . | .
O=C(CN1CCCc2ccccc21)NCc1ccc(Cl)cc1 | 0 | . | 0 | . | . | .
COc1ccc(Cc2nnc(SCC(=O)c3ccc(OC)cc3)o2)cc1 | 4 | -3 | 0 | -3 | -1 | 0
CCCN1C(=O)C2(/C(=C(\O)c3ccc4c(c3)OCCO4)C(=O)C(=O)N2CCCOC)c2ccccc21 (stereo not drawn) | -2 | . | . | . | 0 | -1
COC(=O)Cn1c(=NC(=O)c2ccc(Cl)s2)sc2cc(C)ccc21 | 22 | 0 | 0 | -4 | 2 | 0
CNC[C@@H]1Oc2c(NC(=O)Nc3ccccc3)cccc2C(=O)N([C@@H](C)CO)C[C@H]1C | 0 | -1 | 0 | 51* | . | .
CCCCCN(C(=O)CCC(=O)OCC(=O)N(C)c1ccccc1)c1c(N)n(CCCC)c(=O)[nH]c1=O | 2 | -1 | 0 | -2 | -4 | -1
Cc1nc2ccc(-c3nc4ccccc4o3)cc2[nH]1 | 2 | 0 | 1 | 6 | 0 | 4
CCN(CC)C(=O)CC[C@H]1CC[C@]2(CCCN(C(=O)c3cccnc3)C2)O1 | 1 | . | 0 | . | . | .
